From PubChem
Compounds with a hit are over-represented: about 28% of the library has one in this group of screens.
Plk1 PBD FP: inhibitors of human Plk1 polo box domain binding | P53350 | Plk1 PBD phosphopeptide binding, fluorescence polarization | inhibition, %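 (tested at about 20 µM)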 | actives 0.13% (n = 97,000) | AID 693; in the data active means inhibition above about 34%, passing the limit was not always enough
Target sequence (P53350 whole entry, looked up, the tested form may be a part): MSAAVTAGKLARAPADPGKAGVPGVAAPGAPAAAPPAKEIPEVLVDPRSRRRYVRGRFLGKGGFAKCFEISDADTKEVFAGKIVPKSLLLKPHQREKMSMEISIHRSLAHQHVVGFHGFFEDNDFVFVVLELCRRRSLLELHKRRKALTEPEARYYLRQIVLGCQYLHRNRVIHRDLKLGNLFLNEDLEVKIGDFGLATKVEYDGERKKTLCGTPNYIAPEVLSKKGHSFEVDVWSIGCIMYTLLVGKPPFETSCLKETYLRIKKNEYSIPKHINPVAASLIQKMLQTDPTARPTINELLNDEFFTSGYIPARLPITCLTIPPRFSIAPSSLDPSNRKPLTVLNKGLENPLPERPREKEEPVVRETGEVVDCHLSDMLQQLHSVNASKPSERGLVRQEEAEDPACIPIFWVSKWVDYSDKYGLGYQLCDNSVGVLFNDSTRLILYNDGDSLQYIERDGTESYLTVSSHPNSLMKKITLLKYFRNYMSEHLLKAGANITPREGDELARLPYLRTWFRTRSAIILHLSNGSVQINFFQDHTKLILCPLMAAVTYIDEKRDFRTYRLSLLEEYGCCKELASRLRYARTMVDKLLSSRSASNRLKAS
CYP2C9 activ: CYP2C9 (human) activation; P11712; recombinant CYP2C9, luciferin-H conversion, luminescence; active compounds read high; factor 1 = untreated enzyme, 0 = blocked; activation factor at 5 µM; actives 1.4% (n = 96,000); AID 1024;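 active means activation factor of 2 or more for CYP2C9 at a 5 µM dose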;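 further: 0 = sulfaphenazole-blocked wells and 1 = vehicle-only wells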
CYP2C9 inh: blocks human cytochrome P450 2C9; P11712; CYP2C9 Supersomes, luciferin-H conversion, luminescence; inhibition, % at 5 µM; actives 20% (n = 96,000);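 active means blocking of liver enzyme CYP2C9 beyond about 50% at 5 µM, limit read from the data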
PLK1 kinase inh: blocks human PLK1 kinase activity. AID 619. recombinant PLK1 kinase, TR-FRET peptide phosphorylation. actives 0.53% (n = 97,000). P53350. inhibition, % at 10 µM;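 active means inhibition of 50% or more in the single-concentration screen; inactive means inhibition below 50%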;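 further: 0% = DMSO max control and 100% = H-89 dihydrochloride min control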
CYP2C19 activ: activators of human cytochrome P450 2C19. P33261. recombinant CYP2C19, luciferin-H EGE luminescence; active compounds read high; 0 = fully inhibited enzyme, 1 = untreated enzyme. activation factor at 5 µM. 96,000 tested, under 10 active;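 active means activation factor of at least 2 at 5 µM in the primary screen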;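 further: 0 = wells with 2.5 mM tranylcypromine and 1 = vehicle-only wells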
CYP2C19 inh: inhibitors of human CYP2C19 | CYP2C19 Supersomes, luciferin-H EGE luminescence, 30 min | inhibition, % at 5 µM | actives 21% (n = 96,000) | AID 778 | P33261;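 active means CYP2C19 inhibition above a set limit at 5 µM in the primary screen, cut at about 50% in these data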;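 further: plate controls were negative control wells for no effect and 2.5 mM tranylcypromine positive control for full effect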
* = called active by the depositor; . = no result shown.

SMILES | Plk1 PBD FP | CYP2C9 activ | CYP2C9 inh | PLK1 kinase inh | CYP2C19 activ | CYP2C19 inh
CCC1CCCCN1C(=O)COc1cc(=O)n(C)c2ccccc12 (configuration not stated) | 20 | 0.9 | 8 | 0 | 0.4 | 59*
O=C(Cn1nnc(-c2ccccc2)n1)Nc1ccccc1N1CCOCC1 | -7 | 0.3 | 74* | 0 | 0.4 | 63*
O=C1CN(C(=O)CSc2nnnn2-c2ccc(Cl)cc2)c2ccccc2N1 | -15 | 1 | -5 | -5 | 0.9 | 13
O=C1c2ccccc2C(=O)N1CCC1=CCCCC1 | 7 | 0.8 | 20 | -12 | 0.4 | 61*
Cc1c(C)c2c(C)[nH]nc2oc1=O | -10 | 1.3 | -30 | -9 | 1.1 | -11
CCn1cc(SCC(=O)NCc2ccc3c(c2)OCO3)c2ccccc21 | . | 0.8 | 23 | . | 0 | 97*
c1coc(CNc2ncnc3sc4c(c23)CCCCC4)c1 | -9 | 0.1 | 93* | -10 | 0.1 | 87*
O=C(CCNS(=O)(=O)c1cccc2nsnc12)NCc1cccs1 | 15 | 1.7 | -67 | 5 | 0.8 | 16
c1ccc(-n2nnc3cnccc32)cc1 | . | 1 | 0 | . | 0.9 | 14
CC(=Nc1ccccc1C)C1=C(O)CSC1=O | -16 | 0.8 | 23 | -21 | 0.2 | 75*
COc1ccc(S(=O)(=O)N2CCC(C(=O)NCc3ccccn3)CC2)cc1C | -4 | 2.3* | -130 | -12 | 0.8 | 24
CCNc1nc(N)c(C(=O)c2ccc(Cl)s2)s1 | -26 | 0.5 | 54* | 68* | 0.2 | 83*
CC12CCC(C(=O)N3CCN(C(c4ccccc4)c4ccccc4)CC3)(OC1=O)C2(C)C (configuration not stated) | 30 | 0.1 | 86* | 4 | 0.5 | 48
Cc1cnc(C(=O)Nc2ccccc2-c2nnn(CC(=O)NC3CCCC3)n2)cn1 | -13 | 0.8 | 25 | -14 | 1.1 | -13
COC(=O)Cn1c(CCS(=O)(=O)c2ccc(C)c(C)c2)nc2ccccc21 | . | 1.2 | -16 | . | 0.4 | 61*
Cc1c(Cc2ccccc2)c(=O)oc2cc(OCc3nn[nH]n3)ccc12 | 3 | 0.6 | 44 | -19 | 1.1 | -13
COCC(C)NC(=O)COc1ccc(Cl)cc1Cl (configuration not stated) | -6 | . | . | -18 | . | .
CCc1ccc(/C=C\C(=O)N2CCc3ccccc3C2)cc1 | -26 | 0.8 | 18 | -2 | 0.8 | 17
COc1ccc(/C(O)=C2/C(=O)C(=O)N(CCCC(=O)O)C2c2ccc(OC)c(OC)c2)cc1 (configuration not stated) | -20 | 1 | 1 | 6 | 1.2 | -18
CCNc1nc(NC(C)C)nc(NS(=O)(=O)c2ccc(N)cc2)n1 | -11 | 0.9 | 10 | -8 | 1.3 | -27
COc1ccccc1C(=O)NCCC(=O)N1CC(=O)Nc2ccccc21 | -7 | 2* | -97 | -2 | 1.2 | -17
Cc1onc(-c2ccccc2Cl)c1C(=O)N1CCN=C1SCc1cccnc1 | -19 | 0.1 | 94* | -6 | 0 | 97*
c1ccc(Cn2nnc3c(N4CCN(Cc5ccc6c(c5)OCO6)CC4)ncnc32)cc1 | -20 | 0.1 | 85* | 10 | 0.2 | 84*
CCCc1cc(C(=O)Nc2cccnc2)no1 | 13 | 0.8 | 24 | -9 | 0.9 | 14
c1cnc(NC2CCCCCC2)nc1 | -14 | 1.1 | -9 | -12 | 1.1 | -15
SMILES | Plk1 PBD FP | CYP2C9 activ | CYP2C9 inh | PLK1 kinase inh | CYP2C19 activ | CYP2C19 inh
CCCCCn1c2nc3ccccc3nc2c2c(=O)n(CC(C)C)cnc21 | 20 | 0.9 | 8 | -7 | 1 | 3
O=C(NCC1CCCO1)C1CCN(c2ccc(S(=O)(=O)N3CCCC3)cc2)CC1 (configuration not stated) | 8 | 0.6 | 44 | -8 | 1 | 1
Brc1cccc(C2CC(c3ccccc3)n3nnnc3N2)c1 (configuration not stated) | 3 | 0.2 | 80* | -9 | 0.2 | 78*
COC(=O)c1c(NC(=O)CSc2nnnn2-c2ccccc2)sc2c1CCC(C)C2 (configuration not stated) | -12 | 0.3 | 71* | 2 | 0.6 | 41
N#Cc1c2c(c(-c3ccco3)[nH]c1=O)CCCC2 | -1 | 1 | -4 | 3 | 1 | -2
O=C(Cn1cnc2c(cnn2-c2ccc(F)cc2)c1=O)NCC1CCCO1 (configuration not stated) | 1 | 1.1 | -9 | -6 | 1 | 1
COc1ccccc1NS(=O)(=O)c1ccc(NC(=O)c2nc3nc(C)cc(C(F)F)n3n2)cc1 | 0 | 0.4 | 61* | -28 | 0.7 | 26
Cc1cc(Cl)c(S(=O)(=O)N/N=C/c2ccc3c(c2)OCO3)c(Cl)c1 | 12 | 0 | 96* | -4 | 0.6 | 39
Cc1sc2c(=O)n3c(nc2c1C(=O)NC1CCCCC1)CCCCC3 | 5 | 0 | 96* | -8 | 0.2 | 84*
CCc1nnc(NC(=O)CSc2nnc(-c3c[nH]c4ccccc34)n2CCOC)s1 | 21 | 0.6 | 39 | -9 | 0.9 | 15
Fc1cc(Br)ccc1NC(=S)NCCc1ccccc1 | -2 | 0.5 | 45 | -16 | 0.2 | 76*
COc1ccc(Cl)cc1S(=O)(=O)N1CCN=C1C | 5 | 1.7 | -72 | 64* | 0.1 | 90*
CC(C)(C)c1csc(NC(=O)c2ccc(Cl)s2)n1 | 2 | 0.7 | 31 | -5 | 0.8 | 15
C[N+]1(CC(=O)OCCCc2ccccc2)CCOCC1 | -19 | 0.9 | 12 | -12 | 0.9 | 7
Cc1ccc2c(c1)c1c3n2CC(=C2C(=O)OC(C)(C)OC2=O)NC3CCC1 (configuration not stated) | 6 | 0.2 | 81* | 11 | 0.6 | 40
O=C1CC(NCc2ccco2)C(=O)N1CCc1ccccc1 (configuration not stated) | . | 1 | 2 | . | 0.5 | 48
CCC(C)n1c(SCC(=O)Nc2ccccc2C(F)(F)F)nc2ccsc2c1=O (configuration not stated) | 23 | 0.3 | 72* | -10 | 0.5 | 46
O=C(C1CCN(S(=O)(=O)c2cccc3cccnc23)CC1)N1CC=C(c2ccccc2)CC1 | 2 | 1.3 | -31 | 3 | 0.2 | 75*
O=C(CN1CCCN(S(=O)(=O)c2ccc(Br)s2)CC1)Nc1ccc(Cl)cc1 | -5 | 1.2 | -22 | -5 | 0.1 | 88*
Nc1cc(C(=O)OCC(=O)NCc2ccco2)ccc1Cl | -4 | 0.6 | 44 | 13 | 0.4 | 60*
Cc1cc(C)n(-c2nc3ccccc3c(=O)n2OCC(=O)OCc2ccccc2)n1 | 19 | 0.8 | 18 | -1 | 0.9 | 6
CO/N=C(/CS(=O)Cc1ccc(Cl)cc1)c1ccc(Cl)cc1 (configuration not stated) | -23 | 0.4 | 56* | -7 | 0 | 96*
COc1cccc(C(C(=O)NC2CCCC2)N(Cc2ccccc2OC)C(=O)c2ccco2)c1 (configuration not stated) | 7 | . | . | -8 | . | .
O=C1CN(C(=O)COC(=O)CCSc2ccccc2Cl)c2ccccc2N1 | 6 | 1.3 | -30 | 4 | 0.8 | 22
CCOC(=O)CC(=O)CSc1ncnc2c1oc1ccccc12 | -12 | 0.6 | 39 | -10 | 0.6 | 44
Cc1ccc(C(=O)NCCSC2CCCCC2)cc1S(=O)(=O)Nc1ccccc1 | 1 | 0.7 | 28 | -16 | 0.7 | 32
